Bioassay records deposited in PubChem by National Center for Advancing Translational Sciences (NCATS).
The list is not random: actives were taken first. Their share in the collection is about 7.4%.
Rab9 prom act: Rab9 promoter activation. Huh7 Rab9 promoter-luciferase reporter, luminescence, 24 h. Potency, µM (top dose mostly 9.22 µM), hits mostly activators. actives 2.8% (n = 320,000); further: nearly all actives have a fitted effect of over 60% in size
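Huh7 cells stably carrying Rab9 promoter–luciferase reporter, plated 1500 cells/well, compound added after 2 h and incubated 24 h at 37 °C; luciferase luminescence then read after 10 min with detection reagent.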
SMN2 splice up: SMN2 splice variant enhancement | actives 2.8% (n = 210,000) | Potency, µM (top dose mostly 46.1 µM), actives largely listed as activators | HEK293 SMN2-luciferase splicing reporter, luminescence, 30-36 h; further: nearly all actives have a fitted effect of over 55% in size
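qHTS luciferase splicing reporter: luminescence rises when SMN2 exon 7 is included in transfected HEK293 cells. Compound exposure lasted 30-36 h at 37C, with 4.5 mM final sodium butyrate as control, followed by a ONE-Glo read.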
NPC1 promoter act: activates the NPC1 promoter; Huh7 NPC1 promoter luciferase reporter, 24 h; Potency, µM (doses to about 9.22 µM), usual class: activators; actives 2.4% (n = 320,000); further: nearly all actives have a fitted effect of over 60% in size
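Luminescence from an NPC1 promoter-driven luciferase reporter in stably transfected Huh7 cells was measured after 24 h compound treatment at 37 °C, followed by 10 min ambient incubation with luciferase detection reagent.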
FLuc counter: counter-screen for miR-21 project: firefly luciferase inhibitors or activators; purified FLuc, Km substrates, luminescence inhibition; P08659; actives 6.9% (n = 360,000); Potency, µM (highest dose often 57.5 µM), hits mostly inhibitors; further: nearly all actives have a fitted effect of over 55% in size
Target sequence (P08659 whole entry, looked up): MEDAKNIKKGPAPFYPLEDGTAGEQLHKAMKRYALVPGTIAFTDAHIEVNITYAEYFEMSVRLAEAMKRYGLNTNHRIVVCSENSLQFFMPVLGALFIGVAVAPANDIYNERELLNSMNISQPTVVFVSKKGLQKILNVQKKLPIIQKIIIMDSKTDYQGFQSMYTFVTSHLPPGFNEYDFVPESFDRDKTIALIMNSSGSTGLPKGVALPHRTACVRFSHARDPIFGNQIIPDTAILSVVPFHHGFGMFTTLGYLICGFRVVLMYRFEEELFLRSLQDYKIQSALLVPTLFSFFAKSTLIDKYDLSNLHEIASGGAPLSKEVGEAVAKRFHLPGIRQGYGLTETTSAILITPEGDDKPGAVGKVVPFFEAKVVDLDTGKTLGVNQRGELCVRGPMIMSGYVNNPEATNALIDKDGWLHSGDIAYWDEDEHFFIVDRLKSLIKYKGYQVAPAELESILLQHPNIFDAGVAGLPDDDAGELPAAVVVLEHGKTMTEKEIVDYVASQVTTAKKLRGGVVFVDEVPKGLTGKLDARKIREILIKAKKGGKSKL
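Biochemical qHTS of compounds, final roughly 60 µM downward over six points, against 10 nM purified firefly luciferase using Km concentrations of substrates (10 uM D-luciferin, 10 uM ATP) in Tris acetate pH 7.5 buffer; luminescence output.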
ELG1 genotox: inducers of genotoxicity in HEK293T ELG1-luciferase cells. HEK293T ELG1-luciferase reporter, luminescence, 16 h. Potency, µM (doses to about 46 µM), most hits filed as activators. actives 1.3% (n = 330,000); further: nearly all actives have a fitted effect of over 60% in size
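Luminescence read-out: rising ELG1-luciferase signal, reflecting elevated ELG1 protein under genetic stress, flags genotoxic compounds. Cells were treated for 16 hr at 37 °C before ONE-Glo detection.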
Hits are given with their value; i = inactive; ? = inconclusive; nt = no result shown; [ ] = remark or other dose. The call rests on the fitted dose curve; in most records, active means well fitted curve in the direction sought with a large enough effect; inconclusive means small, poorly fitted or top-dose-only effect, or another doubt; inactive means no such curve, though single readings can be large; an effect the other way counts as inactive or inconclusive.

SMILES | Rab9 prom act | SMN2 splice up | NPC1 promoter act | FLuc counter | ELG1 genotox
COc1ccc(CCNC(=O)c2coc(=O)c(Br)c2)cc1 | i | nt | i | i | 18.3µM
CCc1ccc(Nc2nnc(SCC(=O)Nc3cccnc3Cl)s2)cc1 | i | nt | i | 1.3µM | i
CC(C)c1ccc(C2=NC(c3ccncc3)=Nc3ccc(F)cc3N2)cc1 | nt | i | nt | i | nt
c1ccc(COc2ccc(OCCn3cncn3)cc2)cc1 | 3.2µM | 11µM | 2.5µM | 9.5µM | 9.2µM
Cc1ccc(C)c(NC(=O)CSc2nc(=O)n(Cc3ccncc3)c3c2CCC3)c1 | nt | nt | nt | i | nt
CC#CCN1c2ccccc2[C@]23C[C@@H](C(=O)OC)N(S(=O)(=O)c4cccs4)C2=NC(C(=O)OC)=C(C(=O)OC)[C@H]13 | nt | i[9.22 µM] | nt | nt | nt
CCOc1ccc(NC(=O)c2[nH]c(C)c(C(C)=O)c2C)cc1 | ? | nt | ? | 15µM | ?
CC(C)(C)c1ccc(OCC(=O)N2CCN(c3ccccn3)CC2)cc1 | i | nt | i | 12µM | i
CCOC(=O)c1cc2c(nc1NC(=S)Nc1ccccc1)CC(C)(C)OC2 | i | i | i | i | i
COc1ccc(-c2cc(C(=O)Nc3sc4c(c3C#N)CCCC4)c3ccccc3n2)cc1 | i | i | i | 15µM | i
O=C(/C=C/c1ccc2c(c1)OCO2)Nc1nc2ccc(F)cc2s1 | 1.4µM | nt | 1.8µM | ? | ?
Cc1ccccc1Nc1ncnc2c1cnn2-c1ccccc1 | ? | 11.2µM | ? | 16.9µM | 8.2µM
COc1ccc(CNc2ccc(N3CCOCC3)cc2)cc1 | ? | nt | i | 26.9µM | i
CCNc1nc(-c2ccc(Cl)cc2)cs1 | 2.2µM | i | 3.5µM | 3.4µM | ?
CN(C)c1ccc(/C=N/Nc2nc3ccccc3o2)cc1 | 0.1µM | nt | ? | 0.536µM | ?
Cc1cc(C)cc(-n2nnc(-c3nc(-c4ccc5c(c4)OCO5)no3)c2C)c1 | nt | nt | nt | i | nt
Cc1c(C(=O)Nc2ccc(Cl)cc2)c2ccccn2c1CCc1ccncc1 | ? | i | ? | 3µM | i
Cc1ccc(/C=C/C(=O)Nc2ccccc2C(N)=O)o1 | nt | 11.2µM | nt | 9.53µM | nt
O=C(NC(=S)Nc1cccc(Cl)c1N1CCCCC1)c1ccco1 | i | i | i | i | i
O=C(NCc1ccco1)c1ccc(Cn2c(SCc3ccccc3)nc3cccnc32)cc1 | nt | nt | nt | 6.75µM | nt
CC1(C)CC(NC(=O)c2ccc3c(c2)OCO3)CC(C)(C)N1 | i | i | i | i | i
C/C(=N\NC(=O)c1ccncc1)c1cccc(NC(=O)c2ccc(Cl)s2)c1 | i | nt | i | 19µM | i
CCCSc1nnc(NC(=O)Cc2coc3cc(C)ccc23)s1 | nt | i | nt | i | nt
CC1=C(C(=O)Nc2cccc(C(F)(F)F)c2)C(c2ccccn2)n2ncnc2N1 (stereo not given) | nt | nt | nt | i | nt
O=C(O)Cc1ccc(NC(=O)COc2ccc3ccccc3c2)cc1 | i | nt | i | 19µM | i
SMILES | Rab9 prom act | SMN2 splice up | NPC1 promoter act | FLuc counter | ELG1 genotox
COc1ccccc1NC(=O)C1=C(C)Nc2ncnn2C1c1ccc[nH]1 (stereo not given) | nt | nt | nt | i | nt
Cc1ccc(CSc2nc3cccnc3n2Cc2ccc(C(=O)NCCc3ccccc3)cc2)cc1 | nt | nt | nt | 0.477µM | nt
Cc1ccc(NC(=S)Nc2ccccn2)c(C)c1 | 2.8µM | nt | ? | 8.5µM | ?
O=C(NCc1ccccc1)c1cccc(COc2cccc(Cl)c2)c1 | ? | i | ? | i | i
O=C(COc1ccc2ccccc2c1)NCCNC(=O)COc1ccc2ccccc2c1 | i | i | i | i | i
COc1ccccc1NC(=O)Nc1nc(CC(=O)NCc2cccnc2)cs1 | i | nt | i | ? | i
CCN1CCN(c2ncnc3c2cnn3-c2ccc(Cl)cc2)CC1 | 1.78µM | nt | 1.58µM | 6.01µM | ?
COc1cc(/C=N/c2oc(C)c(C)c2C#N)cc(Br)c1O | i | nt | i | 15.1µM | i
COc1ccc(Nc2ncnc3ccccc23)c(OC)c1 | i | i | i | ? | i
O=C(Nc1cccn(Cc2cccc(F)c2)c1=O)NC1CCCCC1 | i | i | i | ? | i
O=C(CN1C(=O)S/C(=C\c2ccccc2)C1=O)NNC(=O)c1ccccc1O | i | i | i | i | i
CCOC(=O)c1cc(-c2ccc(OC)c(S(=O)(=O)NC3CCCCC3)c2)on1 | nt | nt | nt | i | nt
CCc1nn(CCCC(=O)N2CCN(c3cc(Cl)ccc3C)CC2)c(=O)c2cc3occc3n12 | nt | i | nt | i | nt
O=C(COc1ccc(Cl)cc1Cl)Nc1ccc(C(=O)Nc2ccccc2C(=O)O)cc1 | i | nt | i | i | i
COc1ccccc1NC(=O)CN1C(=O)C(c2ccc(F)cc2)=NC12CCCCC2 | nt | i | nt | i | nt
Cc1ccc(C(=O)NN2C(=O)/C(=C/c3cn(C)c4ccccc34)SC2=S)cc1 | i | i | i | ? | i
CCOC(=O)Nc1nc2ccccc2s1 | 3.55µM | ? | 3.16µM | 6.75µM | 3.66µM
Cc1cccc(NS(=O)(=O)c2ccc3c(c2)CCN3C(=O)C2CC2)c1C | nt | i | nt | ? | nt
COC1=C/C(=C/c2c(O)c(C#N)c3ccccn23)C=CC1=O | i | nt | i | 15µM | i
Cc1cc(=O)oc2cc(NC(=O)c3ccccc3Cl)ccc12 | 3.5µM | nt | 3.2µM | 11µM | 15µM
C(=N\Nc1nn[nH]n1)/c1ccccc1 | i | i | i | i | i
N/C(=N\OC(=O)CCCOc1ccc(Cl)cc1Cl)c1ccncc1 | i | i | i | ? | i
N#C/C(=C/c1ccc(N2CCOCC2)o1)C(=O)Nc1ccccc1 | 2µM | 14µM | 2µM | 2.7µM | ?
COc1ccc(-c2cc(=O)c3c(O)c(OC)c(OC)c(OC)c3o2)cc1OC | nt | i | nt | nt | nt
CC(C)c1cc(C(=O)Nc2cccc(C(F)(F)F)c2)no1 | i | i | i | 15µM | ?
SMILES | Rab9 prom act | SMN2 splice up | NPC1 promoter act | FLuc counter | ELG1 genotox
CCOC(=O)c1cnc(SCC(=O)c2ccccc2)nc1N | 1.58µM | 12.6µM | 3.16µM | 2.13µM | 20.6µM
Cc1ccc(NC(=O)CO/N=C(\N)c2ccccc2)cc1C | nt | nt | nt | nt | i
Cc1nc(-c2ccccc2)nc2sc(C(=O)c3ccc(F)cc3)c(N)c12 | i | nt | i | i | i
Cc1ccc(/C=N/NC(=O)CNC(=O)c2cccs2)cc1 | i | nt | i | 15µM | ?
CCn1nc(C)cc1C(=O)N1CCc2c([nH]c3ccccc23)C1c1cc(F)ccc1F (stereo not given) | ? | nt | ? | 21µM | ?
O=C(N/N=C(/c1ccccc1)c1ccncc1)c1ccc2c(c1)OCO2 | i | i | i | i | i
Cc1ccc(NC(=O)c2ccc3c(c2)OCCO3)nc1 | 0.35µM | nt | 0.63µM | 1.3µM | ?
O=C(NCCc1ccccc1)c1ccc2c(c1)OCCO2 | 0.0032µM | nt | 0.0158µM | 0.135µM | ?
O=C(COC(=O)c1ccccc1)Nc1ncc([N+](=O)[O-])s1 | nt | nt | nt | nt | i
Cc1ccc2sc(-c3ccc(NC(=O)CCN4C(=O)c5ccccc5C4=O)cc3)nc2c1 | 0.282µM | 0.398µM | 0.501µM | 10.7µM | 4.61µM
O=C1C(c2ccncc2)=C(O)c2ccccc21 | 4.5µM | 3.2µM | 0.71µM | 2.1µM | ?
O=C(Nc1nnc(-c2cccs2)o1)c1cc(-c2ccccc2)nc2ccccc12 | i | i | i | 19µM | i
Cn1c2ccccc2c(=O)c2cc(C#Cc3cccc(N)c3)ccc21 | i | nt | i | 4.8µM | ?
CC(C)(C)OC(=O)N1CCC(c2c(C(=O)N3CCN(C(=O)c4ccco4)CC3)cnn2-c2ccccc2Cl)CC1 | nt | nt | nt | i | nt
CC1=C(C(=O)Nc2ccc(C)cc2C)C(c2ccccc2F)n2nc(SCC(=O)c3ccc(C)cc3)nc2N1 (stereo not given) | nt | nt | nt | i | nt
Cc1cc(C(=O)N/N=C\c2cc(C(C)(C)C)ccc2O)n[nH]1 | i | nt | i | 24µM | ?
C/C(=N\NC(=O)COc1ccc(C)cc1C(C)C)c1cc2ccccc2o1 | i | 13µM | i | 3.4µM | i
Cc1cccn2c(=O)c(C(=O)NCCc3ccc(Cl)cc3)cnc12 | nt | nt | nt | 13.5µM | nt
